About 83,000 compounds went through this panel and 20% of them were active in at least one assay; those are over-represented in the sample as a whole.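 Negative percent growth values reflect cell death: -40 means 40% of the cells present at the start died, and -100 means all died.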 Activity calls are given as the source filed them. Rule for the calls: active = growth percent below 10; inactive = the rest.
Experiments:
Experiment in all cases: NCI-60 one-dose screen, 48 h (100 = growth as untreated, 0 = no growth, -100 = all killed)
Settings in all cases: 10 µM unless noted
DU-145 prostate = system: DU-145 prostate
K-562 leukemia = system: K-562 leukemia
MALME-3M melanoma = system: MALME-3M melanoma
MDA-MB-231 breast = system: MDA-MB-231 breast
RXF 393 renal = system: RXF 393 renal
SF-268 CNS = system: SF-268 CNS
SF-295 CNS = system: SF-295 CNS
SF-539 CNS = system: SF-539 CNS
UACC-257 melanoma = system: UACC-257 melanoma
M14 melanoma = system: M14 melanoma

Measured: growth

FC(F)(F)c1cccc(Nc2ccccc2)c1
inactive: DU-145 prostate 110% | K-562 leukemia 95.5% | MALME-3M melanoma 99.7% | MDA-MB-231 breast 104% | RXF 393 renal 109% | SF-268 CNS 103% | SF-295 CNS 99.9% | SF-539 CNS 95.5% | UACC-257 melanoma 97.4% | M14 melanoma 106%

C=C1C(=O)O[C@H]2[C@H]1CC/C(CNC(=O)/C=C/c1ccc(Br)cc1)=C\CC[C@@]1(C)O[C@@H]21
inactive: SF-295 CNS 49.6%
active: DU-145 prostate -98.7% | K-562 leukemia 0.48% | MALME-3M melanoma -78% | MDA-MB-231 breast -80.6% | RXF 393 renal -89.2% | SF-268 CNS -29.4% | SF-539 CNS -91.7% | UACC-257 melanoma -40.5% | M14 melanoma -72.4%

CC(=O)N1c2ccccc2NC2=C(C(=O)N(Cc3ccccc3)C2(C)C)C1c1ccco1 (stereo not given)
active: DU-145 prostate 7.82% | MDA-MB-231 breast 9.25% | RXF 393 renal -11.7% | SF-295 CNS -0.752% | SF-539 CNS -17.9% | M14 melanoma -13.6%
inactive: K-562 leukemia 12.6% | MALME-3M melanoma 69.9% | SF-268 CNS 42.7% | UACC-257 melanoma 77.6%

CCOc1cc(CNc2ccc(N3CCOCC3)c(C(=O)O)c2)ccc1OC
inactive: DU-145 prostate 101% | K-562 leukemia 101% | MALME-3M melanoma 105% | MDA-MB-231 breast 92.3% | RXF 393 renal 99.3% | SF-268 CNS 97.8% | SF-295 CNS 104% | SF-539 CNS 104% | UACC-257 melanoma 93.9% | M14 melanoma 96.5%

C[C@H]1[C@H](C)CC[C@]2(CO)CC[C@]3(C)C(=CC[C@@H]4[C@@]5(C)CCCNC(C)(C)[C@@H]5CC[C@]43C)[C@H]12
active: DU-145 prostate -17.4% | K-562 leukemia -49.1% | MALME-3M melanoma -71.9% | MDA-MB-231 breast -54.8% | RXF 393 renal -27.9% | SF-268 CNS 5.71% | SF-295 CNS -64.6% | SF-539 CNS -36.5% | UACC-257 melanoma -36.9% | M14 melanoma -73.2%

Nc1c(C(=O)Nc2ccc(Cl)cc2)cc(-c2nc3ccccc3s2)c(=O)n1NS(=O)(=O)c1ccc(Cl)cc1
inactive: DU-145 prostate 107% | K-562 leukemia 95.7% | MALME-3M melanoma 107% | MDA-MB-231 breast 94.1% | RXF 393 renal 104% | SF-268 CNS 96.7% | SF-295 CNS 98.4% | SF-539 CNS 102% | UACC-257 melanoma 104% | M14 melanoma 98.2%

CC(=O)c1cc2c(N)c(C(=O)Nc3cncc4ccccc34)sc2nc1C
inactive: DU-145 prostate 115% | K-562 leukemia 81.7% | MALME-3M melanoma 112% | MDA-MB-231 breast 86.2% | RXF 393 renal 100% | SF-268 CNS 105% | SF-295 CNS 97.2% | SF-539 CNS 98.3% | UACC-257 melanoma 104% | M14 melanoma 94%

C=C1C(=O)O[C@H]2[C@H]1CC/C(CNC(=O)/C=C/c1ccccc1F)=C\CC[C@@]1(C)O[C@@H]21
inactive: MDA-MB-231 breast 16.9% | SF-268 CNS 47.4% | SF-295 CNS 75.1%
active: DU-145 prostate 4.9% | K-562 leukemia 2.05% | MALME-3M melanoma -43.9% | RXF 393 renal -90.5% | SF-539 CNS -50.4% | UACC-257 melanoma -6.45% | M14 melanoma -32.5%

CC(=O)OCC(=O)C1(O)C(C)CC2C3C=C(C)C4=Cc5c(cnn5-c5ccccc5)CC4(C)C3C(O)CC21C (stereo not given)
active: K-562 leukemia 2.57% | MDA-MB-231 breast -11.2% | RXF 393 renal -5.14% | SF-295 CNS -51.1% | SF-539 CNS -21.3% | M14 melanoma -4.56%
inactive: DU-145 prostate 27.1% | MALME-3M melanoma 25.6% | SF-268 CNS 31.1% | UACC-257 melanoma 52.3%

COc1ccc(-n2cc(-c3cc(OC)c(OC)c(OC)c3)n(C(C)=O)c2=O)cc1
inactive: DU-145 prostate 109% | K-562 leukemia 92.9% | MALME-3M melanoma 79.4% | MDA-MB-231 breast 86.4% | RXF 393 renal 111% | SF-268 CNS 94.7% | SF-295 CNS 82.1% | SF-539 CNS 90.2% | UACC-257 melanoma 90.3% | M14 melanoma 111%

COC(=O)CCCCCCCCC1(C)C=CC(C(C)O)=CC1 (stereo not given)
inactive: DU-145 prostate 110% | K-562 leukemia 84.5% | MALME-3M melanoma 105% | MDA-MB-231 breast 110% | RXF 393 renal 107% | SF-268 CNS 105% | SF-295 CNS 109% | SF-539 CNS 112% | UACC-257 melanoma 108% | M14 melanoma 110%

C=C(C)[C@@H]1CC[C@]2(CO)CC[C@]3(C)[C@H](CC[C@@H]4[C@@]5(C)CCCNC(C)(C)[C@@H]5CC[C@]43C)[C@@H]12
inactive: DU-145 prostate 49.5% | MDA-MB-231 breast 46.8% | RXF 393 renal 48.4% | SF-268 CNS 61.2% | SF-295 CNS 40.4% | SF-539 CNS 34.3%
active: K-562 leukemia -26.6% | MALME-3M melanoma -65.4% | UACC-257 melanoma -8.72% | M14 melanoma -49.8%

O=C1Nc2ccccc2/C1=N/c1nc(-c2ccc(Cl)cc2)cs1
inactive: DU-145 prostate 75.3% | K-562 leukemia 48.5% | MALME-3M melanoma 81.4% | MDA-MB-231 breast 67.8% | RXF 393 renal 64.7% | SF-268 CNS 54.1% | SF-295 CNS 81.5% | SF-539 CNS 84.5% | UACC-257 melanoma 48.9% | M14 melanoma 67.8%

CCc1c(Nc2ccc(C)cc2)nc(N)[nH]c1=O
inactive: DU-145 prostate 111% | K-562 leukemia 94.7% | MALME-3M melanoma 98.6% | MDA-MB-231 breast 94.7% | RXF 393 renal 109% | SF-268 CNS 102% | SF-295 CNS 98.3% | SF-539 CNS 101% | UACC-257 melanoma 102% | M14 melanoma 100%

COc1ccc(/C(=C\c2ccccc2)C(=O)O)cc1OC
inactive: DU-145 prostate 108% | K-562 leukemia 134% | MALME-3M melanoma 95.9% | MDA-MB-231 breast 89.1% | RXF 393 renal 104% | SF-268 CNS 103% | SF-295 CNS 101% | SF-539 CNS 103% | UACC-257 melanoma 99.2% | M14 melanoma 98.3%

O=C(Nc1nc(-c2ccccc2Cl)cs1)c1cc(-c2ccccc2)nc2ccc(Cl)cc12
inactive: DU-145 prostate 77.8% | K-562 leukemia 25.2% | MALME-3M melanoma 63.9% | MDA-MB-231 breast 46.8% | RXF 393 renal 87.2% | SF-268 CNS 44.7% | SF-295 CNS 81.1% | UACC-257 melanoma 84.6%
active: SF-539 CNS -7.04% | M14 melanoma 4.1%

C=C(C)[C@@H]1CC[C@]2(C=O)CC[C@]3(C)[C@H](CC[C@@H]4[C@@]5(C)CCCNC(C)(C)[C@@H]5CC[C@]43C)[C@@H]12
inactive: DU-145 prostate 77.6% | MALME-3M melanoma 77.7% | MDA-MB-231 breast 91.2% | RXF 393 renal 85.9% | SF-268 CNS 90.8% | SF-295 CNS 105% | SF-539 CNS 90.1% | UACC-257 melanoma 86.6% | M14 melanoma 81%
active: K-562 leukemia 0.984%

OC(c1ccccc1)c1ccccn1 (stereo not given)
inactive: DU-145 prostate 110% | K-562 leukemia 94.3% | MALME-3M melanoma 113% | MDA-MB-231 breast 105% | RXF 393 renal 104% | SF-268 CNS 102% | SF-295 CNS 101% | SF-539 CNS 97.7% | UACC-257 melanoma 90.5% | M14 melanoma 96.1%

Cc1nn(-c2ccccc2)c(N2CCOCC2)c1/C=N/N=c1\sc2ccccc2n1C
inactive: DU-145 prostate 100% | K-562 leukemia 41.7% | MALME-3M melanoma 99.4% | MDA-MB-231 breast 52.3% | RXF 393 renal 88.6% | SF-268 CNS 85% | SF-295 CNS 89.3% | SF-539 CNS 84.7% | UACC-257 melanoma 87.8% | M14 melanoma 87.5%

CCCCCCCC(=O)Nc1nc2[nH]c(CN3CCN(Cc4cccc(I)c4)CC3)c(CN3CCN(Cc4cccc(I)c4)CC3)c2c(=O)[nH]1
active: DU-145 prostate -83.5% | K-562 leukemia -43.8% | MALME-3M melanoma -49.9% | MDA-MB-231 breast -89.8% | RXF 393 renal -96.1% | SF-268 CNS -82.9% | SF-295 CNS -69.5% | SF-539 CNS -89.4% | UACC-257 melanoma -33% | M14 melanoma -56.6%

CCSc1ccc2c(c1)N(CCCN1CCN(C)CC1)c1ccccc1S2
active: K-562 leukemia -20.9% | MALME-3M melanoma -61.6% | UACC-257 melanoma -69.8% | M14 melanoma -86.9%
inactive: DU-145 prostate 56.3% | MDA-MB-231 breast 16.5% | RXF 393 renal 18.6% | SF-268 CNS 55.8% | SF-295 CNS 35.4% | SF-539 CNS 63.2%

C=CCn1c(SCC(=O)Nc2ccc(C(=O)/C=C/c3cc(OC)c(OC)c(OC)c3)cc2)nnc1-c1cc(OC)c(OC)c(OC)c1
active: K-562 leukemia 6.9% | SF-539 CNS 4.95%
inactive: DU-145 prostate 24.2% | MALME-3M melanoma 92.4% | MDA-MB-231 breast 49.3% | RXF 393 renal 21.4% | SF-268 CNS 34.9% | SF-295 CNS 60.4% | UACC-257 melanoma 64.1% | M14 melanoma 18.6%

C1=C2CNCC3=Cc4ccc5ccccc5c4OC23Oc2c1ccc1ccccc21
inactive: DU-145 prostate 65.3% | K-562 leukemia 18.8% | MALME-3M melanoma 60.6% | MDA-MB-231 breast 51.3% | SF-268 CNS 42.7% | SF-295 CNS 11.6% | SF-539 CNS 50.5% | UACC-257 melanoma 60.9%
active: RXF 393 renal -3.36% | M14 melanoma 2.63%

Nc1c(C(=O)Nc2cccc3ccncc23)sc2nc3c(cc12)C(=O)CCC3
inactive: DU-145 prostate 38.5% | K-562 leukemia 24.8% | MALME-3M melanoma 63.7% | MDA-MB-231 breast 62.8% | RXF 393 renal 29.8% | SF-268 CNS 55.1% | SF-295 CNS 20.1% | SF-539 CNS 16.1% | UACC-257 melanoma 49.2% | M14 melanoma 26.1%

COc1cc2c(cc1[N+](=O)[O-])-c1ccc([N+](=O)[O-])cc1/C2=N\O
inactive: DU-145 prostate 120% | K-562 leukemia 88.7% | MALME-3M melanoma 116% | MDA-MB-231 breast 87.4% | RXF 393 renal 79.8% | SF-268 CNS 89.6% | SF-295 CNS 77.2% | SF-539 CNS 84.9% | UACC-257 melanoma 97.9% | M14 melanoma 93.9%

O=C1Nc2cc(-c3ccncc3)ccc2/C1=C/c1ccc[nH]1
inactive: DU-145 prostate 88.1% | K-562 leukemia 98.3% | MALME-3M melanoma 65.8% | MDA-MB-231 breast 65.2% | RXF 393 renal 93.1% | SF-268 CNS 94.5% | SF-295 CNS 102% | SF-539 CNS 91.9% | UACC-257 melanoma 114% | M14 melanoma 91.9%

Source: PubChem BioAssay (NCI)
